Test system: Vero E6 infected with SARS-CoV-2
Assay: inhibition of SARS-CoV-2 cytopathic effect; higher = more antiviral protection, active = above 15
Conditions: 48 h

Measured: inhibition of SARS-CoV-2 cytopathic effect

Cc1ccc(C)c([C@H](O)CNC(C)C)c1 [benzenemethanol,-2,5-dimethyl-[[(1-methylethyl)amino]methyl]]
inactive: 1 nM -1.13% | 8.33 nM 2.02% | 100 nM 0.03% | 833.33 nM 0.15% | 10000 nM 1.34%

CCN1CCN(Cc2ccc(Nc3ncc(F)c(-c4cc(F)c5nc(C)n(C(C)C)c5c4)n3)nc2)CC1 [abemaciclib]
inactive: 1 nM -2.71% | 8.33 nM -0.27% | 100 nM -1.26% | 833.33 nM 11.9% | 10000 nM 12.3%

CSCC[C@H](NC(=O)[C@H](Cc1ccccc1)NC(=O)CNC(=O)CNC(=O)[C@@H](N)Cc1ccc(O)cc1)C(=O)O [metenkephalin]
inactive: 1 nM 0.74% | 8.33 nM -1.23% | 100 nM 1.24% | 833.33 nM -4.78% | 10000 nM -5.57%

O=C(NOCC1CC1)c1ccc(F)c(F)c1Nc1ccc(I)cc1Cl
inactive: 1 nM -1.59% | 8.33 nM -0.84% | 100 nM -7.28% | 833.33 nM -6.38% | 10000 nM -13.8%

O=C(NCc1cccc(O)c1)Nc1nc(-c2ccncc2)cs1
inactive: 1 nM 1.7% | 8.33 nM 1.65% | 100 nM -1.57% | 833.33 nM -6.16% | 10000 nM -6.11%

COc1cc(Nc2ncc(F)c(Nc3ccc4c(n3)NC(=O)C(C)(C)O4)n2)cc(OC)c1OC
inactive: 1 nM -3.02% | 8.33 nM -0.43% | 100 nM -2.04% | 833.33 nM -4.61% | 10000 nM -4.19%
